Assay results from PubChem BioAssay AID504848 (National Center for Advancing Translational Sciences (NCATS), 2011).
In all, about 2,300 compounds went through this assay and about 1,400 (61%) were called active. About 29% were inconclusive and are not listed. Calls follow the shape of the dose curve; as a rule, active = well fitted inhibition curve with a large enough effect; inconclusive = small, poorly fitted or top-dose-only effect, or effect the other way; inactive = no such curve, though single readings can be large or run the other way. The set was probably picked from earlier hits. This is one part of the list.

Test: Confirmation screen for delayed death inhibitors of the malarial parasite plastid, 96 hour incubation; also: nearly all actives have a fitted effect of over 60% in size
Conditions: P. falciparum luciferase growth in erythrocytes; series mostly up to 28.7 µM; activity change, negative = inhibition: at the top concentration
Procedure, shortened: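 Erythrocytes infected with luciferase-expressing P. falciparum (2% hematocrit, 0.1% parasitemia final) in RPMI 1640 with 0.5% Albumax, exposed to compounds 96 h at 37 C, 5% CO2. Growth inhibition read as decreased luciferase luminescence.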
% is scaled to controls: 0 for no effect and ±100 for the full control effect; potency is read from the fitted curve at half-maximal effect.

SMILES	Potency	activity change, negative = inhibition
O=C(/C=C/Sc1ncn[nH]1)c1ccc(Cl)cc1	12.6 µM (active)	
Cc1occc1C(=O)NC1CCCN(Cc2ccc(CC(C)C)cc2)C1 (stereo not given)	12.6 µM (active)	
CCCc1c(NC(=O)Nc2ccc(F)cc2)cnn1-c1ccc(Cl)cc1	10 µM (active)	
CC(C)CNC(=O)C(=O)Nc1cc2c3c(c1)C(C)C(=O)N3CCC2 (stereo not given)	14.1 µM (active)	
COc1ccc(-n2c(=O)/c(=C\c3cccs3)s/c2=C(/C#N)C(=O)N2CCN(C)CC2)cc1		-6.92% (inactive)
Cc1ccc(S(=O)(=O)Nc2cccc3cccnc23)c([N+](=O)[O-])c1	3.98 µM (active)	
O=C(COC(=O)c1ccc(F)c(S(=O)(=O)N2CCOCC2)c1)Nc1ccc2[nH]c(=O)[nH]c2c1		-7.71% (inactive)
Fc1ccc(CNc2ccc(N3CCN(Cc4ccccc4)CC3)cc2)cc1	12.6 µM (active)	
COc1cccc(/C=C/C(=O)c2ccc(NS(=O)(=O)c3ccc(C)cc3)cc2)c1	15.8 µM (active)	
CCOc1ccc(C(C)=O)cc1COc1ccc(-c2nnco2)cc1	11.2 µM (active)	
CC1CCCCN1C(=O)COC(=O)c1cccc(NS(=O)(=O)c2ccccc2)c1 (stereo not given)		-25% (inactive)
O=C(Nc1ccccc1SCC1CSc2nc3ccccc3c(=O)n21)c1ccccc1 (stereo not given)	12.6 µM (active)	
Cc1cc(C)cc(-n2c(N)c(C(=O)Nc3c(C)n(C)n(-c4ccccc4)c3=O)c3nc4ccccc4nc32)c1	3.16 µM (active)	
CCCCNC(=O)c1onc(CSc2ccc(Cl)cc2)c1C(=O)O		-5.24% (inactive)
CCc1ccccc1Nc1nc(N)nc(COC(=O)CCC(=O)c2ccc(F)cc2)n1	2.51 µM (active)	
Cc1ccccc1C(=O)N1CCN(c2ccc(NC(=O)c3ccc([N+](=O)[O-])o3)cc2)CC1	6.31 µM (active)	
O=S(=O)(c1cccs1)N1CCN(c2ccnc3cc(Cl)ccc23)CC1	4.47 µM (active)	
O=C(NC1CCCC1)C(c1ccncc1)N(Cc1ccco1)C(=O)c1ccc(-c2ccccc2)[nH]1 (stereo not given)	7.94 µM (active)	
CO[C@@H]1[C@@H](OC2OC(C)C(OC3CC(C)(O)C(OC(=O)CC(C)C)C(C)O3)C(N(C)C)C2O)[C@@H](CC=O)C[C@@H](C)C(=O)/C=C\C2O[C@H]2C[C@@H](C)OC(=O)C[C@H]1OC(C)=O (stereo not given in full)	1.78 µM (active)	
CC(C)CC1c2[nH]c3ccccc3c2CCN1CCCn1cccn1 (stereo not given)	8.91 µM (active)	
Cc1cccc(-n2ccc(=O)c(C(=O)Nc3ccc(S(=O)(=O)N4CCOCC4)cc3)n2)c1	5.01 µM (active)	
COc1cc2c(cc1OC)CN(Cc1cc(=O)oc3c(C)c(C)ccc13)CC2	15.8 µM (active)	

SMILES	Potency	activity change, negative = inhibition
O=C(O)c1ccc(O)cc1O	2.51 µM (active)	
CCn1c(SCC(=O)Nc2ccc(C)cc2)nc2sc3c(c2c1=O)CCN(C)C3	0.708 µM (active)	
Cn1c(=O)c(=O)n(C)c2cc(N3CCCCC3)c(NS(=O)(=O)c3ccc(Br)cc3)cc21	12.6 µM (active)	
COc1ccc(OC)c(NC(=O)c2ccccc2N(C)S(=O)(=O)c2ccc(C)cc2)c1	15.8 µM (active)	
O=C(CSc1nc2ccccc2c(=O)[nH]1)Nc1cccc([N+](=O)[O-])c1	14.1 µM (active)	
CC1CCN(CCNC(=O)C2CCN(S(=O)(=O)c3cccc4nsnc34)CC2)CC1	7.94 µM (active)	
O=C(N/N=C/C(Cl)=C\c1ccccc1)c1cccs1	4.47 µM (active)	
CCCC(=O)Nc1nnc(CC(=O)N2CCCC2)s1		25.1% (inactive)
COc1ccc(CCN2CCCn3c2nc2c3c(=O)n(Cc3ccccc3F)c(=O)n2C)cc1OC	2.24 µM (active)	
Cc1cnc(CNC(=O)c2ccc3oc(Cc4ccccc4)nc3c2)[nH]1	14.1 µM (active)	
COc1ccccc1-c1cc(C(=O)N/N=C/c2cccs2)c2ccccc2n1	6.31 µM (active)	
N#C/C(=C\c1c(Oc2ccccc2Cl)nc2ccccn2c1=O)C(=O)NC1CCS(=O)(=O)C1 (stereo not given)	12.6 µM (active)	
Cc1cccc(N2CCN(C3=NC(=O)C(Cc4ccccc4)S3)CC2)c1 (stereo not given)	1.58 µM (active)	
CC1CCN(c2ccc3nnc(CCC(=O)N4CCN(c5ccccc5F)CC4)n3n2)CC1	10 µM (active)	
COc1cc(CN2CCN(Cc3c[nH]c4ccccc34)CC2CCO)cc(OC)c1 (stereo not given)	12.6 µM (active)	
COc1ccccc1CNC(=O)c1ccc(-c2ccccc2Cl)o1	6.31 µM (active)	
COc1cccc(-c2sc3ccc(OC)cc3c2-c2cc(F)cc(OC)c2)c1	10 µM (active)	
CSc1c(CC(=O)Nc2ccccc2)n(C)c2ccccc12	8.91 µM (active)	
CC(C)N1C/C(=C/c2ccsc2)C(=O)/C(=C/c2ccsc2)C1	5.62 µM (active)	
CC(C)[C@H](NC(=O)N1CCn2c1nc1ccccc12)C(=O)N[C@H](C(=O)O)c1ccccc1		-11.3% (inactive)
COc1ccc(C)cc1NC(=O)C(Sc1nnc(Nc2cc(C)ccc2OC)s1)c1ccccc1 (stereo not given)	14.1 µM (active)	
O=C(NC(=C(Cl)Cl)S(=O)(=O)c1ccc(Cl)cc1)c1ccccc1		-22.7% (inactive)

SMILES	Potency	activity change, negative = inhibition
Cc1nn(C(C)C(=O)NCCCc2ccccc2)c(=O)c2nn(-c3ccccc3)c(C)c12 (stereo not given)	12.6 µM (active)	
C=CCn1c(SCc2cc(=O)n3cc(C)ccc3n2)nnc1-c1ccc(F)cc1	8.91 µM (active)	
CCCCN(CCCNC(=O)C1CCN(C(=O)c2cc3sccc3n2C)CC1)Cc1ccccc1	0.562 µM (active)	
COc1ccc(S(=O)(=O)N2CCCN(S(=O)(=O)c3ccc(OC)c(C)c3)CC2)cc1C	12.6 µM (active)	
CC(Sc1nc2cc(Cl)ccc2s1)C(=O)Nc1cccc(S(=O)(=O)N2CCOCC2)c1 (stereo not given)	12.6 µM (active)	
C=CCNC(=O)c1onc(CSc2cccc(C)c2)c1C(=O)O		-27.8% (inactive)
Cc1ccccc1NC1=NCC(c2ccc([N+](=O)[O-])cc2)S1 (stereo not given)	11.2 µM (active)	
Cn1nnnc1Sc1ncnc2scc(-c3ccc[nH]3)c12	11.2 µM (active)	
CC(C)CCSc1nc(N)c(C#N)cc1C#N	5.62 µM (active)	
COc1ccc(CC(=O)NCC2CCCN(Cc3ccc(F)c(OC)c3)C2)cc1 (stereo not given)	7.08 µM (active)	
CCOc1ccc(CN2CCN(Cc3ccc4cc(F)ccc4n3)CC2CCO)cc1 (stereo not given)	14.1 µM (active)	
C#Cc1ccc(CN2CCN(CCCc3ccccc3)C(CCO)C2)cc1 (stereo not given)	7.08 µM (active)	
CCOC(=O)NC(=O)COC(=O)c1ccc(O)cc1		13.7% (inactive)
O=[N+]([O-])c1c(Nc2ccccc2O)cc(Cl)c2nonc12	3.55 µM (active)	
CC(C)c1[nH]nc2c1C(C1C=CCCC1)C(C#N)=C(N)O2 (stereo not given)	14.1 µM (active)	
CC(=O)/C=C1/C(=O)Nc2ccccc21	12.6 µM (active)	
NNc1nc(-c2ccccc2Cl)c2cc(Br)ccc2n1	11.2 µM (active)	
Cn1nc([N+](=O)[O-])nc1Sc1nnc(-c2ccccc2)o1	11.2 µM (active)	
N#Cc1cc(Oc2cccc3cccnc23)c(-n2nnc3ccccc32)cc1C#N	5.62 µM (active)	
O=S(=O)(Nc1cccc2ncccc12)c1cccs1	3.55 µM (active)	
CCOC(=O)C(=Cc1ccc(Br)cc1)C(=O)OCC	7.94 µM (active)	
C=C1C(=O)O[C@@H]2C[C@@H](C)[C@@H]3C=CC(=O)[C@@]3(C)[C@@H](OC(C)=O)[C@H]12	1.41 µM (active)	

SMILES	Potency	activity change, negative = inhibition
Cc1ccc(-c2csc(N/N=C/c3ccco3)n2)c(C)c1	14.1 µM (active)	
Cc1ccc(C)c(-c2nnc(OCC(=O)Nc3cc(C)on3)c3ccccc23)c1	12.6 µM (active)	
Cc1[nH]c(=O)c(C(=O)/C=C/c2ccccc2F)c2c1CCCC2	5.62 µM (active)	
COc1cnc(-c2ccccn2)nc1N(C)c1ccccc1	2 µM (active)	
O=C(CCCN1C(=O)/C(=C/c2cccs2)SC1=S)Nc1ccc(O)cc1	7.08 µM (active)	
COc1ccccc1C(=O)Nc1ccc2nc3n(c(=O)c2c1)CCCC3	3.55 µM (active)	
Nc1c(N(Cc2ccco2)C(=O)c2ccc(Br)cc2)c(=O)[nH]c(=O)n1Cc1ccccc1		-7.43% (inactive)
Cc1ccc2[nH]c3c(c2c1)CCCC3NC(=O)CCl (stereo not given)	4.47 µM (active)	
O=C(CN1CCN(c2ccc(F)cc2)CC1)Nc1ccc(S(=O)(=O)N2CCOCC2)cc1	10 µM (active)	
O=C(NC1CCCC1)c1ccc([N+](=O)[O-])s1	10 µM (active)	
CCc1ccc(-c2nc3ccc(Br)cc3c(C(=O)O)c2C)s1		-11.4% (inactive)
O=C(c1cccc(Cl)c1)c1nn(-c2ccccc2)c(=O)cc1C(F)(F)F	6.31 µM (active)	
O=S(=O)(c1ccc(F)cc1)N1CCN(c2nc(-c3ccc(F)cc3)cs2)CC1	11.2 µM (active)	
Cc1cc(C)cc(NC(=O)C2C3C=CC4(O3)C2C(=O)N(CCCN2CCCC2)C4C(=O)NC2CCCC(C)C2C)c1 (stereo not given)	12.6 µM (active)	
Fc1cc2nc(-c3ccncc3)[nH]c2cc1F	3.16 µM (active)	
O=C(COC(=O)c1ccc(O)cc1O)Nc1ccc2ccccc2c1		-18% (inactive)
O=C(Nc1ccc(S(=O)(=O)N2CCOCC2)cc1)c1ccc([N+](=O)[O-])o1	3.55 µM (active)	
CCOC(=O)N1CCN(CC(=O)c2ccc(O)cc2O)CC1	17.8 µM (active)	
COc1ccc(CCn2c(C(C)C)nc3c(c(=O)c4ccccc4n3C)c2=O)cc1	3.16 µM (active)	
